Assay outcomes as filed in PubChem.
APEX1 inh – blocks human APE1 abasic DNA cleavage | P27695 | recombinant APE1, TAMRA/BHQ-2 abasic DNA cleavage fluorescence | Potency, µM (highest dose often 65.8 µM), actives largely listed as inhibitors | 350,000 tested, 0.35% active | AID 2517; also: nearly all actives have a fitted effect of over 55% in size
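Activity was derived from the fluorescence gain between first and third kinetic reads (60 s intervals, ex 525/em 598 nm) after 50 nM THF-abasic TAMRA/BHQ-2 duplex was added to 0.75 nM APE1 preincubated 15 min with compound.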
BLM inh – Bloom syndrome helicase (human) inhibition | P54132 | recombinant BLM DNA unwinding, fluorescence dequenching | Potency, µM (highest dose often 56.1 µM), hits mostly inhibitors | 350,000 tested, 0.2% active | AID 2528; also: nearly all actives have a fitted effect of over 35% in size
KDM4E inh – JMJD2E (human) inhibition. B2RXH2. JMJD2E catalytic domain, FDH-coupled NADH fluorescence (FDH is formaldehyde dehydrogenase). Potency, µM (titrated, usually from 57.1 µM), actives largely listed as inhibitors. 230,000 tested, 1.6% active. AID 2147; active = well fitted inhibition curve with a large enough effect, not every such curve was filed as active; inconclusive = small, poorly fitted or top-dose-only effect, or another doubt; inactive = no such curve, though single readings can be large or run the other way; also: nearly all actives have a fitted effect of over 50% in size
RECQ1 inh – inhibitors of human RECQ1 DNA helicase | P46063 | AID 2549 | Potency, µM (titrated, usually from 57.3 µM), actives largely listed as inhibitors | RECQ1 DNA unwinding, red fluorescence kinetic read | 240,000 tested, 0.54% active; also: nearly all actives have a fitted effect of over 30% in size
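RECQ1T1 50 nM; forked duplex (20 bp + 30-nt ss tails) 200 nM, ATP 2 mM final; pH 8.0, 2 mM MgCl2, 2.5 ug/ml poly(dI-dC); 15 min compound preincubation; discontinuous kinetic read over 2 h at RT.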
L3MBTL1 block – inhibitors of human L3MBTL1 | Q9Y468 | AlphaScreen L3MBTL1–H3K9me1 peptide binding | Potency, µM (top dose mostly 57.1 µM), usual class: inhibitors | 230,000 tested, 0.66% active; also: nearly all actives have a fitted effect of over 60% in size
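Read-out is AlphaScreen signal from streptavidin donor and nickel chelate acceptor beads (10 ug/mL final each) bridging L3MBTL1 (50 nM) and biotinylated K9-monomethylated H3(1-15) peptide (75 nM), after 30 min compound exposure at room temperature.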
GoLoco inh red – RGS12 GoLoco-Gai1 interaction inhibition | P63096 | Gai1:RGS12 GoLoco peptide FP, rhodamine, 10 min | Potency, µM (top dose mostly 61.6 µM), actives largely listed as inhibitors | 230,000 tested, 0.44% active; active = well fitted inhibition curve with a large enough effect, not every such curve was filed as active; inactive = no such curve, though single readings can be large or run the other way; also: nearly all actives have a fitted effect of over 30% in size
Large screens that a line does not name were inactive. This excerpt belongs to a sample that is enriched for hits. Unless noted, calls follow the shape of the dose curve; as a rule, active = well fitted curve in the direction sought with a large enough effect; inconclusive = small, poorly fitted or top-dose-only effect, or another doubt; inactive = no such curve, though single readings can be large; an effect the other way counts as inactive or inconclusive.

CCC12CN3CC(CC)(CN(C1)C3c1c(O)ccc3ccccc13)C2=O (stereo not drawn)	KDM4E inh 12.6µM
CCOC(=O)C(=N/O)/C(C)=N/NC(=O)C(=O)Nc1cc(Cl)ccc1Cl	L3MBTL1 block 25µM
CCCC1=[N+](CC)CCn2c(C)ccc21	GoLoco inh red 12.6µM
C=CCN1C(=O)/C(=C/c2ccc(OC(C)=O)c(OCC)c2[N+](=O)[O-])SC1=S	L3MBTL1 block 39.8µM
CC(C)(C)C(=O)Oc1ccc(S(=O)(=O)Nc2ccccc2C(=O)NCC(=O)O)cc1	none (no result: APEX1 inh, KDM4E inh, RECQ1 inh, L3MBTL1 block, GoLoco inh red)
O=C(OCC(F)(F)F)[C@H](O)[C@@H](O)C(=O)OCC(F)(F)F	none (no result: L3MBTL1 block)
Cc1cc(C(=O)N/N=C/c2ccc(Cl)c([N+](=O)[O-])c2)c(C)n1-c1ccc(F)cc1	KDM4E inh 22µM
O=c1cc(-c2ccc(O)cc2)oc2c(-c3c(O)cc(O)c4c(=O)cc(-c5ccc(O)cc5)oc34)c(O)cc(O)c12	none (no result: BLM inh, KDM4E inh, RECQ1 inh, GoLoco inh red)
COc1cccc(/C=N\NC(=O)c2ccc(Cn3cc(Br)c([N+](=O)[O-])n3)o2)c1O	BLM inh 31.6µM
Nc1c(Cl)ncnc1N/N=C/c1ccccn1	KDM4E inh 20µM, L3MBTL1 block 7.9µM
CC(=O)Nc1sc2c(c1-c1nc3ccccc3s1)CN(C(C)C)CC2	APEX1 inh 11.9µM (no result: BLM inh, KDM4E inh, RECQ1 inh, GoLoco inh red)
O=C1N/C(=C/c2cccn2-c2ccc(F)cc2)C(=O)N1Cc1ccccc1	none (no result: L3MBTL1 block)
COc1ccc(C(=O)N2CCCCC2CCN2CCCCC2)cc1 (stereo not drawn)	none (no result: APEX1 inh, KDM4E inh, RECQ1 inh, L3MBTL1 block, GoLoco inh red)
O=C(N/N=C/c1ccc(O)cc1O)/C(=C/c1ccccc1)CCO	KDM4E inh 15.8µM
Cc1cc(N)c2ccccc2[n+]1CCCCCCCCCCCCCC[n+]1c(C)cc(N)c2ccccc21	RECQ1 inh 32µM (no result: BLM inh, L3MBTL1 block)
CC(C)COP(=O)(c1ccc(N(C)C)cc1)C(O)c1ccncc1 (stereo not drawn)	KDM4E inh 20µM
CCOCCCNC1=C(Cl)C(=O)c2ccccc2C1=O	KDM4E inh inconclusive, L3MBTL1 block inconclusive, GoLoco inh red 3.16µM
O=C1C(Cl)=C(NCCCO)C(=O)c2ccccc21	none (no result: L3MBTL1 block)
COC(=O)[C@@H](NC(=O)N1CCc2nc(-c3ccccc3)c3c(c2C1)CO[C@@H](C)C3)C(C)C	none (no result: L3MBTL1 block)
CC1CN(C(=O)Nc2ccc(C(=O)NCc3cccc(F)c3)cc2)c2ccccc2S1 (stereo not drawn)	none (no result: APEX1 inh, KDM4E inh, RECQ1 inh, L3MBTL1 block, GoLoco inh red)
CCOc1ccc(CC(=O)Nc2c(C(=O)c3ccc(C)cc3)oc3ccccc23)cc1OCC	none (no result: APEX1 inh, KDM4E inh, RECQ1 inh, L3MBTL1 block, GoLoco inh red)
COc1ccc(C(=O)Nc2ccc(-c3cc(C(F)(F)F)nn3-c3ccccc3)cc2)cc1OC	none (no result: APEX1 inh, KDM4E inh, RECQ1 inh, L3MBTL1 block, GoLoco inh red)
COC(=O)CC1c2ccccc2C(Cc2ccc(OC)cc2)C(C)N1C(=O)OC (stereo not drawn)	none (no result: L3MBTL1 block)
CN1CC[n+]2c(CN3C(=O)c4ccccc4C3=O)csc21	GoLoco inh red 18µM (no result: L3MBTL1 block)
COc1cc(C(=O)Oc2ccccc2/C=N/NC(=O)c2ccc(Cl)cc2)cc(OC)c1OC	RECQ1 inh 22.4µM
CC[n+]1ccc(/C=C/c2ccc(N(C)C)cc2)c2ccccc21	KDM4E inh inconclusive, RECQ1 inh 35µM, L3MBTL1 block 25µM
C=CCOC(=O)N[C@@H](c1ccc(Br)cc1)C(C(C)=O)C(C)=O	none (no result: L3MBTL1 block)
CCN(CC)CCOC(=O)C(Cc1cccc2ccccc12)CC1CCCO1 (stereo not drawn)	KDM4E inh 22µM (no result: L3MBTL1 block)
CCOC(=O)C(C(=O)OCC)C(C(=O)OCC)N1CCOCC1 (stereo not drawn)	APEX1 inh inconclusive, GoLoco inh red 14.1µM (no result: L3MBTL1 block)
COc1ccc(C2=CC(=O)C=CC2=O)cc1	KDM4E inh 14.1µM, GoLoco inh red 3.55µM (no result: L3MBTL1 block)
c1ccc(Nc2nc(-c3cccnc3)nc3ccccc23)cc1	none (no result: KDM4E inh, L3MBTL1 block)
COC(=O)c1nnc(C(=O)NCc2ccccc2)c2[nH]c3ccc(OC)cc3c12	none (no result: L3MBTL1 block)
Nc1ccc2c(c1)-c1ccccc1S(=O)(=O)N2	KDM4E inh inconclusive, RECQ1 inh inconclusive, L3MBTL1 block inconclusive, GoLoco inh red 2µM
